High-throughput results (PubChem)
D3 antag = qHTS of D3 Dopamine Receptor Antagonist: qHTS | D(3) dopamine receptor (Homo sapiens), P35462 | D3R cells, DiscoveRx beta-arrestin luminescence, antagonist mode; stronger effect = lower value | AID 652054, 2013 | 360,000 compounds, 2.5% hits | max response, negative = inhibition, %; in the data active = max response below about -50%; inconclusive = no clear call, values can overlap the other calls; note: % is set by controls: 0 for no effect and ±100 for the full control effect
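Cells plated overnight at 1500 cells/well, then exposed to library compounds with dopamine controls for 90 minutes at 37 degrees C. DiscoveRx reagent added for 30–60 minutes at room temperature; luminescence read, quantitative HTS format.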
ClpP mod = qHTS Assay for Activators of ClpP. 340,000 compounds, 1.9% hits. Potency, µM (highest dose often 57.5 µM), for the others: at the top dose activity change, negative = active. AID 651965, 2013. purified B. subtilis ClpP, FRET peptide cleavage, 20 min. ATP-dependent Clp protease proteolytic subunit (Bacillus subtilis (strain 168)), P80244; active = well fitted falling curve with a large enough effect; inconclusive = small, poorly fitted or top-dose-only effect; inactive = no such curve, though single readings can be large or run the other way; note: potency is the fitted concentration of half-maximal effect; the source files actives as falling curves though it sought activators and does not explain the sign; nearly all actives have a fitted effect of over 65% in size
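Purified B. subtilis ClpP, 10 microg/mL final in Tris/HCl pH8 with KCl, BSA, glycerol and Tween-20, cleaved an Abz/nitrotyrosine-quenched decapeptide. Fluorescence (ex 320, em 430) was read at 0 and 20 min at room temperature. Delta was normalized to 5.8 microM ADEP and DMSO/no-enzyme controls.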
IL-1B inflam inh = qHTS for Inhibitors of Inflammasome Signaling: IL-1-beta AlphaLISA Primary Screen | AID 743279, 2014 | activity change, % at 57.5 µM | THP-1 LPS/ATP IL-1B secretion, AlphaLISA, 16 h; stronger effect = lower value | 360,000 compounds, 4.7% hits; in the data active = activity change below about -50%; inconclusive = mostly about -30% to -49%; note: % is set by controls: 0 for no effect and ±100 for the full control effect
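Secreted IL-1B measured by AlphaLISA bead assay after 16 h compound exposure of THP-1 cells; compounds (final up to 57.5 uM) added 1 h before LPS (250 ng/mL) and ATP (1.25 mM) stimulation; lower signal means less secretion.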
DRD3 agonist = qHTS of D3 Dopamine Receptor Agonist: qHTS | D3R DiscoveRx beta-arrestin cells, luminescence, 90 min | max activation, % | 410,000 compounds, 0.58% hits | AID 652048, 2013; in the data active = max activation above about 30%; note: 0% is about no effect
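Agonist mode: compounds and dopamine controls were applied to plated cells for 90 min at 37 degrees C after an overnight attachment at 1500 cells/well. Luminescent read-out followed 30 - 60 minutes at room temperature with DiscoveRx detection reagent.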
DT40 TDP1 no CPT = qHTS for Inhibitors of human tyrosyl-DNA phosphodiesterase 1 (TDP1): qHTS in cells in absence of CPT; DT40 Tdp1-/- hTDP1 cells, no CPT, ATP luminescence, 48 h; 420,000 compounds, 15% hits; AID 686978, 2013; Potency, µM (titrated, usually from 46.2 µM), without a hit: at the highest dose activity change, negative = growth inhibition, usual class: inhibitors; note: potency is the fitted concentration of half-maximal effect; % is set by controls: 0 for no effect and ±100 for the full control effect; nearly all actives have a fitted effect of over 55% in size
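Growth kinetics read by CellTiter-Glo luminescence after ≥48 hr at 37 °C. Cells: DT40 Tdp1-/- stably carrying human TDP1, 400 per well, compound exposure in the absence of CPT (DMSO vehicle).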
TDP1 cell CPT = qHTS for Inhibitors of human tyrosyl-DNA phosphodiesterase 1 (TDP1): qHTS in cells in presence of CPT; chicken DT40 Tdp1-/-;hTDP1 cells + 20 nM CPT, ATP luminescence, 48 h; Potency, µM (top dose mostly 46.2 µM), for inactives: at the top dose activity change, negative = growth inhibition, most hits filed as inhibitors; 420,000 compounds, 12% hits; note: potency is the fitted concentration of half-maximal effect; % is set by controls: 0 for no effect and ±100 for the full control effect; nearly all actives have a fitted effect of over 55% in size
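Cell growth measured by CellTiter-Glo luminescence after a minimum 48 h, 37 C compound exposure with 20 nM CPT in Tdp1-knockout DT40 cells stably expressing hTDP1, seeded 400/well; qHTS titration format.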
ClpP validation = qHTS Assay for Activators of ClpP: Hit Validation of Inhibitors. 470 compounds, 40% hits. AID 743245, 2014. shares compounds with ClpP mod. purified B. subtilis ClpP, FRET-FV substrate cleavage, 20 min. Potency, µM (highest dose often 57.5 µM), for inactives: top-dose activity change, negative = inhibition, most hits filed as inhibitors; note: potency is the fitted concentration of half-maximal effect; % is set by controls: 0 for no effect and ±100 for the full control effect; nearly all actives have a fitted effect of over 70% in size
An asterisk follows results filed as active; ? = inconclusive; / = no result shown; [ ] = dose if it differs, or a comment. In the library only some 21% were active in any assay of this set; here they are far more common. Unless noted, calls come from the whole dose curve; as a rule, active = well fitted inhibition curve with a large enough effect; inconclusive = small, poorly fitted or top-dose-only effect; inactive = flat fitted curve, though single readings scatter.

SMILES	D3 antag	ClpP mod	IL-1B inflam inh	DRD3 agonist	DT40 TDP1 no CPT	TDP1 cell CPT	ClpP validation
CCCCCNC(=O)C(c1cccc2ccccc12)n1c(=O)c(-c2cc3ccccc3[nH]2)nc2ccccc21 (centres undefined)	13.5	38.2%	58.0	8.2	?	?	6.9%
O=C(Nc1ccc2ccccc2c1)C(c1ccccc1F)n1c(=O)c(-c2cc3ccccc3[nH]2)nc2ccccc21 (centres undefined)	16.7	53.7%	74.7	0.4	?	?	6.0%
COc1ccc2nc(SCC(=O)Nc3ccccc3)[nH]c2c1	11.7	0.1%	-20.7	5.1	-12.6%	?	/
Cc1ccc(Cn2ccc(NC(=O)c3nn(C)cc3Cl)n2)cc1	-12.7	91.4%	-1.9	6.5	-7.4%	-18.1%	-0.8%
COc1ccc(OC)c(C(=O)NC(CC(N)=O)c2ccc(NC(C)C)c([N+](=O)[O-])c2)c1 (centres undefined)	0.0	-17.8%	-5.0	20.0	-14.7%	-26.5%	/
COc1ccc(-c2cc(C(F)(F)F)nc(-n3cc(Cl)cn3)n2)cc1	26.5	3.98µM*	/	2.0	?	14.6µM*	21.7µM*
CC(OC(=O)c1nn(C(C)C)c(=O)c2ccccc12)C(=O)Nc1ncc(Cl)cc1Cl (centres undefined)	-5.7	42.2%	0.0	7.5	18.4µM*	?	-4.6%
O=C(NC1CCCCC1)C(c1cccc2ccccc12)n1c(=O)c(-c2cc3ccccc3[nH]2)nc2ccccc21 (centres undefined)	17.4	41.0%	77.4	5.1	13µM*	?	5.8%
O=C(COC(=O)c1ccccc1OCCOc1ccccc1)Nc1ccccc1Br	/	-7.8%	/	/	-19.5%	-11.8%	/
Cc1c(NS(=O)(=O)c2cccc(C(=O)N3CCC(C)CC3)c2)c(=O)n(-c2ccccc2)n1C	-1.5	/	-11.4	-5.6	-22.7%	-11.0%	/
COc1cc(NC(=O)CCS(=O)(=O)c2nc(-c3cccs3)cc(C(F)(F)F)n2)cc(OC)c1OC	/	44.3%	/	-15.2	6.51µM*	4.11µM*	22.9%
Cn1c(-c2ccc(CN3CCCCC3)o2)nc2ccccc21	?	3.55µM*	6.6	-22.8	-23.3%	-10.7%	17.2µM*
Fc1ccc(-c2cnc(-c3cccs3)o2)cc1	2.8	6.31µM*	4.4	0.3	-13.3%	-19.1%	5.44µM*
Fc1ccc(CNc2cnccn2)cc1	-15.7	3.16µM*	-7.6	-6.1	1.8%	-12.0%	21.7µM*
COc1cc(OC)c(N(C)C(=O)Cn2ncc3c([nH]c4ccccc43)c2=O)cc1Cl	/	-2.5%	/	18.4	?	?	/
COc1cc(OC)c(Nc2nc3ccccc3c3nncn23)cc1Cl	/	4.0%	/	-11.2	-22.8%	?	/
O=C(Nc1ccccc1)c1cccc(C(=O)Nc2ccccc2)n1	14.8	67.9%	3.5	2.9	3.8%	-19.0%	24.3µM*
O=C(O)CCS(=O)(=O)c1ccccc1Cl	15.0	/	-0.1	3.4	-21.3%	5.6%	/
O=C(NCc1cccc(F)c1)c1ccc(NC(=O)c2nsc3ccccc23)cc1	/	35.8%	/	-3.3	?	?	?
O=C(NCCc1ccccc1)C1Cc2c(-c3ccccc3)ccnc2O1 (centres undefined)	-67.5*	?	-12.6	-10.0	?	?	-1.7%
O=C(NCc1ccccc1)C(c1ccc(-c2ccccc2)cc1)n1c(=O)c(-c2cc3ccccc3[nH]2)nc2ccccc21 (centres undefined)	13.0	35.8%	43.8	9.8	14.6µM*	?	9.9%
CCNc1ccc(C(=O)OCC(=O)N2CCCC2)cc1[N+](=O)[O-]	-3.2	97.6%	8.8	4.1	?	?	-1.1%
CN1CCN(S(=O)(=O)c2ccc(Br)c3ccccc23)CC1	-8.3	-2.0%	0.0	-0.6	2.3%	-22.0%	/
Cn1c(=O)c2c(SCC(=O)Nc3ccc(F)cc3F)nc(C3CCCC3)nc2n(C)c1=O	/	1.1%	/	-8.4	?	?	/
COc1ncc2nc(C)c(=O)n(C[C@H]3CCCO3)c2n1	/	/	/	/	1.1%	3.5%	/
SMILES	D3 antag	ClpP mod	IL-1B inflam inh	DRD3 agonist	DT40 TDP1 no CPT	TDP1 cell CPT	ClpP validation
O=C1CC(C(=O)Nc2cccc(F)c2)n2ncnc2N1 (centres undefined)	8.2	/	-14.0	2.4	1.0%	13.7%	/
Cc1cccc(CNC(=O)c2cnn(-c3ncc(C)c(-c4ccc(F)cc4)n3)c2C)n1	/	/	/	/	-25.1%	-2.1%[9.04 µM]	/
COc1ccc2oc(C)c(C(=O)c3ccc(C)cc3)c2c1	7.1	-2.6%	-11.9	1.0	?	-11.1%	/
COc1ccccc1NC(=O)Cn1cnc2c(cnn2-c2ccc(C)c(C)c2)c1=O	2.4	36.0%	1.7	0.4	?	-28.6%	-29.8%
Cc1ccc(-c2nc3ccc(Cl)cn3c2Cc2ccsc2)cc1	10.8	?	5.1	-0.6	?	?	/
Cn1/c(=N/NC(=O)c2ccccc2Br)sc2ccccc21	1.5	/	-3.1	12.9	-10.6%	18.7%	/
Cc1ccccc1CNC(=O)c1ccc2nc(N3CCOCC3)sc2c1	-25.5	-14.8%	9.0	3.7	?	?	/
CCOC(=O)c1cc(-c2ccccc2)n(-c2cccc(C(=O)NC(C)(C)C)c2)c1C	/	-2.6%	/	-22.8	?	?	/
